Measured values taken from PubChem BioAssay (EPA / NIEHS).
The source made the active and inactive calls. The calls were made as follows: active = hit-call score of the fitted dose curve at least 0.9, where 1 is the maximum; inactive = score below 0.9.

Columns and labels:
[1] = read-out: Interleukin-6 (IL6), IL6 (gene 3569); assay: BSK_CASM3C_IL6: BioMAP Diversity Plus: CASM3C Assay for Interleukin-6 (IL6) Biomarker Activity for (AID 2283040); settings: primary human coronary artery smooth muscle cells; actives raise or lower the signal
[2] = read-out: Tissue plasminogen activator (tPA), PLAT (gene 5327); assay: BSK_BE3C_tPA: BioMAP Diversity Plus: BE3C Assay for Tissue plasminogen activator (tPA) Biomarker Activity (AID 2283041); settings: primary human bronchial epithelial cells; actives raise or lower the signal;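 also: tPA level quantified by ELISA one day after compound addition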
In short: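 Primary human bronchial epithelial cells in the BE3C system, exposed to compound for 24 h. tPA was quantified by ELISA; DMSO served as baseline, with gain or loss of signal fitted. Cytotoxicity checked in parallel cultures by SRB total-protein staining.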

[3] = read-out: Interleukin-8 (IL8), CXCL8 (gene 3576); assay: BSK_CASM3C_IL8: BioMAP Diversity Plus: CASM3C Assay for Interleukin-8 (IL8) Biomarker Activity (AID 2283042); settings: primary human coronary artery smooth muscle cells; actives raise or lower the signal;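 also: IL-8 protein level quantified by ELISA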
[4] = read-out: Human Leukocyte Antigen - DR isotype (HLADR), HLA-DRA (gene 3122); assay: BSK_CASM3C_HLADR: BioMAP Diversity Plus: CASM3C Assay for Human Leukocyte Antigen - DR isotype (HLADR) Biomarker Activity (AID 2283043); settings: primary human coronary artery smooth muscle cells; actives raise or lower the signal;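 also: cell-surface HLA-DR protein level quantified by ELISA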
[5] = read-out: Macrophage colony-stimulating factor (MCSF), CSF1 (gene 1435); assay: BSK_CASM3C_MCSF: BioMAP Diversity Plus: CASM3C Assay for Macrophage colony-stimulating factor (MCSF) Biomarker Activity (AID 2283044); settings: primary human coronary artery smooth muscle cells; actives raise or lower the signal;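 also: M-CSF protein amount quantified by ELISA after 24 h exposure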
[6] = read-out: Low-density lipoprotein receptor (LDLR), LDLR (gene 3949); assay: BSK_CASM3C_LDLR: BioMAP Diversity Plus: CASM3C Assay for Low-density lipoprotein receptor (LDLR) Biomarker Activity (AID 2283045); settings: primary human coronary artery smooth muscle cells; actives raise or lower the signal;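 also: LDLR protein level on the cell surface quantified by ELISA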
[7] = read-out: Monocyte Chemoattractant Protein-1 (MCP1), CCL2 (gene 6347); assay: BSK_CASM3C_MCP1: BioMAP Diversity Plus: CASM3C Assay for Monocyte Chemoattractant Protein-1 (MCP1) Biomarker Activity (AID 2283046); settings: primary human coronary artery smooth muscle cells; actives raise or lower the signal;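 also: MCP-1 level quantified by ELISA 24 h after dosing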
[8] = BSK_CASM3C_Proliferation: Cell Proliferation Assessment in the BioMAP Diversity Plus: CASM3C Assay (AID 2283047); settings: primary human coronary artery smooth muscle cells;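 also: sulforhodamine B total protein stain as relative cell number at 560 nm; sub-confluent cells exposed 48 h before staining; fitted both ways against DMSO so gain or loss of cell number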
[9] = read-out: Monokine induced gamma interferon (MIG), CXCL9 (gene 4283); assay: BSK_CASM3C_MIG: BioMAP Diversity Plus: CASM3C Assay for Monokine induced gamma interferon (MIG) Biomarker Activity (AID 2283048); settings: primary human coronary artery smooth muscle cells; actives raise or lower the signal;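 also: MIG protein level measured by ELISA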
[10] = read-out: serum amyloid A (SAA), SAA1 (gene 6288); assay: BSK_CASM3C_SAA: BioMAP Diversity Plus: CASM3C Assay for serum amyloid A (SAA) Biomarker Activity (AID 2283049); settings: primary human coronary artery smooth muscle cells; actives raise or lower the signal;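 also: SAA protein level quantified by ELISA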
[11] = BSK_CASM3C_SRB: Viability Assessment in the BioMAP Diversity Plus: CASM3C Assay (AID 2283050); settings: primary human coronary artery smooth muscle cells
[12] = read-out: Thrombomodulin, THBD (gene 7056); assay: BSK_CASM3C_Thrombomodulin: BioMAP Diversity Plus: CASM3C Assay for Thrombomodulin Biomarker Activity (AID 2283051); settings: primary human coronary artery smooth muscle cells; actives raise or lower the signal;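 also: thrombomodulin protein level measured by ELISA 24 h after dosing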
[13] = read-out: Tissue Factor, F3 (gene 2152); assay: BSK_CASM3C_TissueFactor: BioMAP Diversity Plus: CASM3C Assay for Tissue Factor Biomarker Activity (AID 2283052); settings: primary human coronary artery smooth muscle cells; actives raise or lower the signal;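 also: cell surface tissue factor protein level read by ELISA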
[14] = read-out: Interferon-gamma inducible Protein 10 (IP10), CXCL10 (gene 3627); assay: BSK_hDFCGF_IP10: BioMAP Diversity Plus: hDFCGF Assay for Interferon-gamma inducible Protein 10 (IP10) Biomarker Activity (AID 2283053); settings: primary human foreskin fibroblasts; actives raise or lower the signal
In short: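 Primary human foreskin fibroblasts exposed to chemicals for 24 h. IP-10 measured by ELISA; changes fitted bidirectionally against DMSO baseline.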

[15] = read-out: Urokinase-type plasminogen activator receptor (uPAR), PLAUR (gene 5329); assay: BSK_CASM3C_uPAR: BioMAP Diversity Plus: CASM3C Assay for Urokinase-type plasminogen activator receptor (uPAR) Biomarker Activity (AID 2283054); settings: primary human coronary artery smooth muscle cells; actives raise or lower the signal;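 also: cell-surface uPAR protein level quantified by ELISA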
[16] = read-out: Vascular cell adhesion molecule 1 (VCAM1), VCAM1 (gene 7412); assay: BSK_CASM3C_VCAM1: BioMAP Diversity Plus: CASM3C Assay for Vascular cell adhesion molecule 1 (VCAM1) Biomarker Activity (AID 2283055); settings: primary human coronary artery smooth muscle cells; actives raise or lower the signal;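 also: VCAM-1 protein level quantified by ELISA on the cells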
[17] = read-out: Collagen III, COL3A1 (gene 1281); assay: BSK_hDFCGF_CollagenIII: BioMAP Diversity Plus: hDFCGF Assay for Collagen III Biomarker Activity (AID 2283056); settings: primary human foreskin fibroblasts; actives raise or lower the signal
In short: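 ELISA readout of Collagen III in human dermal (foreskin) fibroblasts, taken 24 h post-treatment. Gain or loss relative to DMSO vehicle fitted in both directions.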

[18] = read-out: Epidermal growth factor receptor (EGFR), EGFR (gene 1956); assay: BSK_hDFCGF_EGFR: BioMAP Diversity Plus: hDFCGF Assay for Epidermal growth factor receptor (EGFR) Biomarker Activity (AID 2283057); settings: primary human foreskin fibroblasts; actives raise or lower the signal
In short: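 Primary human foreskin fibroblasts (hDFCGF system), sampled 24 h after dosing; EGFR quantified by ELISA. Bidirectional fit relative to DMSO baseline; SRB total-protein staining in parallel cultures for cytotoxicity.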

[19] = read-out: Interleukin-8 (IL8), CXCL8 (gene 3576); assay: BSK_hDFCGF_IL8: BioMAP Diversity Plus: hDFCGF Assay for Interleukin-8 (IL8) Biomarker Activity (AID 2283058); settings: primary human foreskin fibroblasts; actives raise or lower the signal
In short: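 IL-8 levels read by ELISA at 24 hours after dosing human skin fibroblast cultures. Parallel SRB staining assessed overt cytotoxicity, and gain or loss of signal was fitted against DMSO control.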

[20] = BSK_hDFCGF_Proliferation: Cell Proliferation Assessment in the BioMAP Diversity Plus: hDFCGF Assay (AID 2283059); settings: primary human foreskin fibroblasts;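 also: curves fitted for both rise and fall of signal versus DMSO baseline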
In short: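 This proliferation readout used SRB total-protein staining of human foreskin fibroblasts […], normalized to DMSO with bidirectional curve fitting.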

In the case of `CC(=O)OCCOCCOCCOC(C)=O`, the outcome [1] was “inactive”, the outcome [2] was “inactive” and the outcome [3] was “inactive”. The outcome [4] was “inactive”, the outcome [5] was “inactive” and the outcome [6] was “inactive”. For the same compound, the outcome [7] was “inactive”, the outcome [8] was “inactive” and the outcome [9] was “inactive”. The outcome [10] was “inactive”, the outcome [11] was “inactive” and the outcome [12] was “inactive”. The outcome [13] was “inactive”, the outcome [14] was “inactive” and the outcome [15] was “inactive”. For the same compound, the outcome [16] was “inactive”, the outcome [17] was “inactive” and the outcome [18] was “inactive”. The outcome [19] was “inactive” and the outcome [20] was “inactive”.
With `C=CCc1ccc(O)c(OC)c1` the outcome [1] was “inactive”, the outcome [2] was “inactive” and the outcome [3] was “inactive”. The outcome [4] was “inactive”, the outcome [5] was “inactive” and the outcome [6] was “inactive”. The outcome [7] was “inactive”, the outcome [8] was “inactive” and the outcome [9] was “inactive”. For the same compound, the outcome [10] was “inactive”, the outcome [11] was “inactive” and the outcome [12] was “inactive”. For the same compound, the outcome [13] was “inactive”, the outcome [14] was “inactive” and the outcome [15] was “inactive”. The outcome [16] was “inactive”, the outcome [17] was “inactive” and the outcome [18] was “inactive”. The outcome [19] was “inactive” and the outcome [20] was “inactive”.
For `C1CCC(SSC2CCCCC2)CC1`, the outcome [1] was “inactive”, the outcome [2] was “inactive” and the outcome [3] was “inactive”. The AC50 [4] was 30.5 µM (active), the outcome [5] was “inactive” and the outcome [6] was “inactive”. For the same compound, the AC50 [7] was 31.5 µM (active), the AC50 [8] was 34.1 µM (active) and the outcome [9] was “inactive”. For the same compound, the outcome [10] was “inactive”, the outcome [11] was “inactive” and the AC50 [12] was 14.8 µM (active). The outcome [13] was “inactive”, the AC50 [14] was 30.4 µM (active) and the outcome [15] was “inactive”. For the same compound, the AC50 [16] was 28.8 µM (active), the AC50 [17] was 11.7 µM (active) and the outcome [18] was “inactive”. For the same compound, the outcome [19] was “inactive” and the AC50 [20] was 15.9 µM (active).
In the case of `Cc1ccc(Cl)cc1`, the outcome [1] was “inactive”, the outcome [2] was “inactive” and the outcome [3] was “inactive”. For the same compound, the outcome [4] was “inactive”, the outcome [5] was “inactive” and the outcome [6] was “inactive”. The outcome [7] was “inactive”, the outcome [8] was “inactive” and the outcome [9] was “inactive”. For the same compound, the outcome [10] was “inactive”, the outcome [11] was “inactive” and the outcome [12] was “inactive”. The outcome [13] was “inactive”, the outcome [14] was “inactive” and the outcome [15] was “inactive”. For the same compound, the outcome [16] was “inactive”, the outcome [17] was “inactive” and the outcome [18] was “inactive”. For the same compound, the outcome [19] was “inactive” and the AC50 [20] was 0.148 µM (active).
For `CCNc1cccc(C)c1`, the outcome [1] was “inactive”, the outcome [2] was “inactive” and the outcome [3] was “inactive”. For the same compound, the outcome [4] was “inactive”, the outcome [5] was “inactive” and the outcome [6] was “inactive”. The outcome [7] was “inactive”, the outcome [8] was “inactive” and the outcome [9] was “inactive”. The outcome [10] was “inactive”, the outcome [11] was “inactive” and the outcome [12] was “inactive”. The outcome [13] was “inactive”, the outcome [14] was “inactive” and the outcome [15] was “inactive”. The outcome [16] was “inactive”, the outcome [17] was “inactive” and the outcome [18] was “inactive”. The outcome [20] was “inactive”.
With `COc1ccc(S(=O)(=O)N2C(=O)[C@@](c3ccccc3OC)(N3C[C@H](O)C[C@H]3C(=O)N(C)C)c3cc(Cl)ccc32)c(OC)c1` the outcome [1] was “inactive”, the outcome [2] was “inactive” and the outcome [3] was “inactive”. For the same compound, the outcome [4] was “inactive”, the outcome [5] was “inactive” and the outcome [6] was “inactive”. For the same compound, the outcome [7] was “inactive”, the outcome [8] was “inactive” and the outcome [9] was “inactive”. For the same compound, the outcome [10] was “inactive”, the outcome [11] was “inactive” and the outcome [12] was “inactive”. The outcome [13] was “inactive”, the outcome [14] was “inactive” and the outcome [15] was “inactive”. The outcome [16] was “inactive”, the outcome [17] was “inactive” and the outcome [18] was “inactive”. For the same compound, the AC50 [20] was 30.5 µM (active).
With `Cc1cc(NC(=O)C(=O)O)cc(C)c1Oc1ccc(O)c2c1CCC2` the outcome [1] was “inactive”, the outcome [2] was “inactive” and the outcome [3] was “inactive”. For the same compound, the outcome [4] was “inactive”, the outcome [5] was “inactive” and the outcome [6] was “inactive”. For the same compound, the outcome [7] was “inactive”, the outcome [8] was “inactive” and the outcome [9] was “inactive”. The outcome [10] was “inactive”, the outcome [11] was “inactive” and the outcome [12] was “inactive”. For the same compound, the outcome [13] was “inactive”, the outcome [14] was “inactive” and the outcome [15] was “inactive”. The outcome [16] was “inactive”, the outcome [17] was “inactive” and the outcome [18] was “inactive”. For the same compound, the outcome [20] was “inactive”.
In the case of `COc1cc(S(=O)(=O)O)c(C)cc1N=Nc1c(O)ccc2cc(S(=O)(=O)O)ccc12`, the outcome [1] was “inactive”, the outcome [2] was “inactive” and the outcome [3] was “inactive”. For the same compound, the outcome [4] was “inactive”, the outcome [5] was “inactive” and the outcome [6] was “inactive”. The outcome [7] was “inactive”, the outcome [8] was “inactive” and the outcome [9] was “inactive”. For the same compound, the outcome [10] was “inactive”, the outcome [11] was “inactive” and the outcome [12] was “inactive”. For the same compound, the outcome [13] was “inactive”, the outcome [14] was “inactive” and the outcome [15] was “inactive”. The outcome [16] was “inactive”, the outcome [17] was “inactive” and the outcome [18] was “inactive”. The outcome [20] was “inactive”.
With `CC1=C(/C=C/C(C)=C/C=C/C(C)=C/CO)C(C)(C)CCC1` the outcome [1] was “inactive”, the outcome [2] was “inactive” and the outcome [3] was “inactive”. The outcome [4] was “inactive”, the outcome [5] was “inactive” and the outcome [6] was “inactive”. The outcome [7] was “inactive”, the AC50 [8] was 20.9 µM (active) and the outcome [9] was “inactive”. The outcome [10] was “inactive”, the outcome [11] was “inactive” and the AC50 [12] was 12.2 µM (active). For the same compound, the outcome [13] was “inactive”, the AC50 [14] was 27.4 µM (active) and the outcome [15] was “inactive”. For the same compound, the outcome [16] was “inactive”, the outcome [17] was “inactive” and the AC50 [18] was 27.8 µM (active). For the same compound, the AC50 [20] was 12.4 µM (active).
